The values that follow come from PMC5540273 (PLoS ONE, 2017).

Among the test systems are RIPK1; RIPK2; RIPK4; RIPK5; ROCK1; ROCK2; ROS1; S6K1.
What all share (conditions): concentration: 1 μM, replicates: in singlicate; n = 1
In experiment [1] the test system is RPS6KA4(Kin.Dom.1-N-terminal).
The test system of experiment [2] is RPS6KA4(Kin.Dom.2-C-terminal).
Experiment [3] deals with RPS6KA5(Kin.Dom.1-N-terminal).
Experiment [4] deals with RPS6KA5(Kin.Dom.2-C-terminal).
In experiment [5] the test system is T1, RSK1(Kin.Dom.1-N-terminal).
T1 construct: gene RPS6KA1

In experiment [6] the test system is T2, RSK1(Kin.Dom.2-C-terminal).
T2 construct: gene RPS6KA1

For experiment [7], the system named is T3, RSK2(Kin.Dom.1-N-terminal).
T3 construct: gene RPS6KA3

The test system of experiment [8] is T4, RSK2(Kin.Dom.2-C-terminal).
T4 construct: gene RPS6KA3

Experiment [9] has as its system T5, RSK3(Kin.Dom.1-N-terminal).
T5 construct: gene RPS6KA2

Experiment [10] relates to T6, RSK3(Kin.Dom.2-C-terminal).
T6 construct: gene RPS6KA2

Experiment [11] relates to T7, RSK4(Kin.Dom.1-N-terminal).
T7 construct: gene RPS6KA6

For experiment [12], the system named is T8, RSK4(Kin.Dom.2-C-terminal).
T8 construct: gene RPS6KA6
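Further: KINOMEscan kinase panel screen.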

For `CN1c2ccc(-c3ccc(C(=O)NCCO)cc3)cc2-c2[nH]ncc2S1(=O)=O`, the “%Inh” value is on record as 1% with RIPK1; 13% in the experiment on RIPK2; 0% in the experiment with RIPK4; 27% in the experiment on RIPK5; 0% in the experiment with ROCK1; 41% in the experiment with ROCK2. In addition, the “%Inh” value is on record as 8% with ROS1; 25% in [1]; 49% in experiment [2]; 0% in [3]; 14% in experiment [4]; 0% in experiment [5]. In addition, the “%Inh” value came to 26% in [6]; 12% in experiment [7]; 41% in experiment [8]; 0% in [9]; 35% in [10]; 3% in [11]. In addition, the “%Inh” value in [12] worked out at 27%; with S6K1, 33%.
As for `Cl.O=S(=O)(c1cccc(F)c1)c1ccc(Nc2ncnc3cc(Br)sc23)cc1Cl` [GSK306886], the “%Inh” value with RIPK1 is listed as 29%; in the experiment on RIPK2, 42%; in the experiment with RIPK4, 0%; with RIPK5 it was 16%; with ROCK1, 9%; with ROCK2, 14%. The “%Inh” value turned out to be 12% in the experiment on ROS1; 16% in [1]; 0% in [2]; 0% in [3]; 4% in [4]; 17% in experiment [5]. Besides, the “%Inh” value is 17% in [6]; 0% in [7]; 0% in experiment [8]; 0% in experiment [9]; 31% in experiment [10]; 0% in experiment [11]. The “%Inh” value in experiment [12] was 14%; with S6K1, 0%.
As to `Cl.Fc1ccccc1COc1ccc(Nc2ncnc3ccc(-c4nnc(C(F)(F)F)o4)cc23)cc1Cl` [GW424170], the “%Inh” value in the experiment on RIPK1 came out at 9%; in the experiment with RIPK2, 28%; with RIPK4 it was 0%; in the experiment on RIPK5, 0%; in the experiment on ROCK1, 10%; with ROCK2, 4%. Further, the “%Inh” value stood at 11% with ROS1; 10% in experiment [1]; 0% in experiment [2]; 6% in [3]; 0% in experiment [4]; 1% in experiment [5]. The “%Inh” value in experiment [6] was 1%; in [7] it was 0%; in experiment [8] it was 0%; in experiment [9] it was 0%; in [10] it was 0%; in [11], 0%. Also, the “%Inh” value was 2% in experiment [12] and 0% in the experiment with S6K1.
`CS(=O)(=O)CCNCc1ccc(-c2ccc3ncnc(Nc4ccc(OCc5ccccc5)c(Cl)c4)c3c2)o1.Cl` [GW574783]: the “%Inh” value with RIPK1 was found to be 9%; in the experiment with RIPK2, 79%; in the experiment on RIPK4 it was 0%; in the experiment with RIPK5 it was 0%; with ROCK1 it was 22%; in the experiment with ROCK2, 21%. Further, the “%Inh” value with ROS1 is 0%; in experiment [1], 32%; in experiment [2], 0%; in [3], 28%; in [4], 0%; in experiment [5] it was 0%. The “%Inh” value in experiment [6] was found to be 0%; in [7] it was 4%; in experiment [8] it was 29%; in [9], 17%; in [10] it was 6%; in experiment [11] it was 6%. Further, the “%Inh” value in experiment [12] is 8%; in the experiment with S6K1, 0%.
Regarding `C[C@H]1CC[C@@H](C(=O)Nc2ccccc2)CN1c1cc(-c2ccc3c(N)n[nH]c3c2)nc(N)n1` [GSK2283293], the “%Inh” value in the experiment on RIPK1 is 0%; with RIPK2 it was 0%; in the experiment with RIPK4, 6%; in the experiment with RIPK5, 0%; with ROCK1, 9%; in the experiment with ROCK2, 18%. The “%Inh” value stood at 0% with ROS1; 6% in experiment [1]; 0% in experiment [2]; 12% in experiment [3]; 0% in [4]; 18% in experiment [5]. Moreover, the “%Inh” value in [6] is 8%; in [7], 0%; in experiment [8], 21%; in [9], 0%; in experiment [10] it was 9%; in experiment [11], 0%. In addition, the “%Inh” value in [12] is 23%; in the experiment on S6K1, 0%.
Consider `Cl.c1ccc(Cn2ccc3cc(Nc4ncnc5ccccc45)ccc32)cc1` [GW275568], for which the “%Inh” value in the experiment with RIPK1 stood at 26%; with RIPK2, 54%; in the experiment on RIPK4, 21%; in the experiment with RIPK5, 32%; with ROCK1 it was 1%; in the experiment with ROCK2, 0%. The “%Inh” value was determined as 14% with ROS1; 4% in experiment [1]; 0% in [2]; 6% in experiment [3]; 39% in experiment [4]; 41% in experiment [5]. Further, the “%Inh” value was 23% in experiment [6]; 0% in experiment [7]; 34% in experiment [8]; 2% in [9]; 4% in experiment [10]; 0% in experiment [11]. Also, the “%Inh” value in experiment [12] is given as 26%; in the experiment with S6K1, 0%.
For the compound `Clc1cc(Nc2ncnc3cc[nH]c23)ccc1OCc1ccccn1`, the “%Inh” value is 0% in the experiment on RIPK1; 27% with RIPK2; 23% with RIPK4; 31% in the experiment with RIPK5; 0% with ROCK1; 0% with ROCK2. Besides, the “%Inh” value is listed as 6% in the experiment with ROS1; 9% in [1]; 11% in experiment [2]; 3% in [3]; 1% in experiment [4]; 0% in [5]. In addition, the “%Inh” value is recorded as 28% in [6]; 10% in [7]; 0% in [8]; 26% in experiment [9]; 20% in [10]; 2% in experiment [11]. Moreover, the “%Inh” value came out at 28% in experiment [12] and 29% in the experiment with S6K1.
